Paper PMC5540273 (PLoS ONE, 2017)

Key:
Conditions in all cases: concentration: 1 μM, replicates: in singlicate; n = 1
[1] = test system: T1, LOK
T1 construct: gene STK10

[2] = test system: LRRK2
[3] = test system: LTK
[4] = test system: LYN
[5] = test system: T2, LZK
T2 construct: gene MAP3K13

[6] = test system: MAK
[7] = test system: MAP3K15
[8] = test system: MAP3K1
[9] = test system: MAP3K2
[10] = test system: MAP3K3
[11] = test system: MAP3K4
[12] = test system: MAP4K2
[13] = test system: MAP4K3
[14] = test system: MAP4K4
[15] = test system: MAP4K5
[16] = test system: MAPKAPK2
[17] = test system: MAPKAPK5
[18] = test system: MARK1
[19] = test system: MARK2
[20] = test system: MARK3
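Also: KINOMEscan kinase panel screen.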

| Compound | %Inh [1] [%] | %Inh [2] [%] | %Inh [3] [%] | %Inh [4] [%] | %Inh [5] [%] | %Inh [6] [%] | %Inh [7] [%] | %Inh [8] [%] | %Inh [9] [%] | %Inh [10] [%] | %Inh [11] [%] | %Inh [12] [%] | %Inh [13] [%] | %Inh [14] [%] | %Inh [15] [%] | %Inh [16] [%] | %Inh [17] [%] | %Inh [18] [%] | %Inh [19] [%] | %Inh [20] [%] |
| --- | --- | --- | --- | --- | --- | --- | --- | --- | --- | --- | --- | --- | --- | --- | --- | --- | --- | --- | --- | --- |
| COc1cc(Nc2nccc(N3CCC(NC(=O)C(C)c4ccc(Cl)cc4)C3)n2)cc(OC)c1OC (centres unmarked) [GSK1379757] | 0 | 0 | 28 | 0 | 0 | 17 | 0 | 1 | 0 | 0 | 0 | 0 | 0 | 8 | 5 | 14 | 0 | 0 | 0 | 0 |
| COc1ccc(-c2coc3ccc(-c4nnc(SCc5cccc(C#N)c5)o4)cc23)cc1 | 4 | 0 | 0 | 0 | 9 | 36 | 0 | 7 | 24 | 12 | 11 | 0 | 13 | 13 | 12 | 0 | 18 | 20 | 18 | 10 |
| CCn1c(-c2nonc2N)nc2ccccc21 [SB-693162/GW549034] | 11 | 83 | 4 | 0 | 55 | 0 | 54 | 46 | 25 | 31 | 0 | 4 | 0 | 0 | 0 | 0 | 33 | 0 | 25 | 0 |
| CCc1ccc(-c2ccc3c(c2)-c2nn(C)cc2S(=O)(=O)N3C)cc1 | 2 | 0 | 0 | 0 | 0 | 0 | 0 | 0 | 0 | 0 | 1 | 0 | 0 | 19 | 22 | 0 | 0 | 24 | 0 | 0 |
| COC(=O)c1c(-c2ccccc2)c2cc(Br)ccc2c(=O)n1Cc1ccc(NC(=O)CCC(=O)O)cc1 | 20 | 4 | 3 | 8 | 4 | 8 | 18 | 12 | 0 | 18 | 38 | 0 | 0 | 0 | 0 | 16 | 4 | 7 | 6 | 0 |
| Cn1c(=O)c(F)c(Nc2ccc(I)cc2F)c2c(=O)n(OC[C@H](O)CO)cnc21 | 2 | 0 | 20 | 14 | 0 | 0 | 0 | 0 | 0 | 4 | 27 | 0 | 0 | 0 | 5 | 0 | 0 | 0 | 0 | 7 |
| CC(C)(C)c1ccc(C(=O)Nc2cn3cc(-c4ccccc4)ccc3n2)cc1 | 0 | 0 | 0 | 0 | 0 | 11 | 22 | 0 | 0 | 2 | 7 | 0 | 33 | 5 | 0 | 12 | 0 | 0 | 19 | 0 |
| Fc1cccc(CSc2nnc(-c3ccc4c(c3)CCO4)o2)c1 | 9 | 10 | 16 | 19 | 0 | 5 | 15 | 26 | 2 | 2 | 0 | 8 | 0 | 0 | 0 | 25 | 16 | 0 | 20 | 5 |
| Cc1cc(Nc2nc(-c3cccc(C)n3)nc3ccccc23)ccn1 [GW872411] | 0 | 0 | 0 | 0 | 0 | 0 | 0 | 0 | 0 | 0 | 0 | 0 | 12 | 0 | 0 | 0 | 0 | 21 | 13 | 22 |
| CCn1c(-c2ccoc2)nc2cnccc21 [SB-733887] | 0 | 0 | 1 | 4 | 0 | 18 | 0 | 14 | 3 | 0 | 0 | 0 | 0 | 11 | 5 | 16 | 0 | 0 | 0 | 3 |
| O=C(NCc1cccs1)c1cc(C(=O)c2c(Cl)cccc2Cl)c[nH]1 [GW823670] | 21 | 0 | 11 | 1 | 0 | 0 | 0 | 0 | 0 | 0 | 0 | 0 | 0 | 0 | 3 | 0 | 0 | 0 | 0 | 50 |
| CCC(=O)c1c(-c2ccccc2)c2cc(Cl)ccc2c(=O)n1Cc1cc(S(C)(=O)=O)n(CC(N)=O)n1 | 0 | 8 | 0 | 7 | 0 | 15 | 0 | 0 | 0 | 0 | 0 | 0 | 0 | 0 | 0 | 0 | 0 | 0 | 0 | 6 |
| Nc1n[nH]c2ncc(-c3ccccc3)cc12 [SB-517081] | 0 | 0 | 0 | 0 | 0 | 17 | 0 | 6 | 15 | 0 | 3 | 0 | 0 | 0 | 0 | 19 | 0 | 0 | 0 | 0 |
